Reference: PubChem BioAssay AID1159580 (chemical genetic matrix, 2015)
Where “and” joins values, the source holds several entries; their conditions need not be identical. Identical values can stand only once. Hit rate of the full screen: of about 5,500 compounds, about 2,000 (36%) were called active. Inconclusive results (about 18%) are left out. No stated cut-off is given here; in the data, active means normalized growth mostly below about 0.91 (no sharp cut-off); inconclusive means no clear call, values can overlap the other calls; inactive means mostly above about 0.92. The list shows a part of the results.

Experiment: chemical genetic growth profiling, strain panel (AID 1159580);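 further: tested at 20 µM; growth read once vehicle control cultures reached saturation at 30 °C; 1 = growth at the plate median or of vehicle wells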
Details: S. cerevisiae deletion strains, growth OD

Measured: normalized growth

CC1=C(O)C(=O)C=C2C1=CC=C1[C@@]2(C)CC[C@@]2(C)[C@@H]3C[C@](C)(C(=O)O)CC[C@]3(C)CC[C@]12C
inactive: locus YBR021W, strain FUR4, stronger effect = lower value 0.859 | locus YDL185W, strain tfp1, stronger effect = lower value 0.943
active: locus YAL021C, strain ccr4, stronger effect = lower value 0.56 | locus YAL026C, strain drs2, stronger effect = lower value 0.51 | locus YAL030W, strain snc1, stronger effect = lower value 0.573 | locus YBL061C, strain skt5, stronger effect = lower value 0.479 | locus YBR009C, strain hhf1, stronger effect = lower value 0.375 | locus YBR023C, strain chs3, stronger effect = lower value 0.42 | locus YBR171W, strain sec66, stronger effect = lower value 0.812 | locus YBR229C, strain ROT2, stronger effect = lower value 0.623 | locus YBR231C, strain swc5, stronger effect = lower value 0.307 | locus YBR279W, strain paf1, stronger effect = lower value 0.527 | locus YCL011C, strain gbp2, stronger effect = lower value 0.433 | locus YCL016C, strain dcc1, stronger effect = lower value 0.592 | locus YCL029C, strain bik1, stronger effect = lower value 0.493 | locus YCL061C, strain MRC1, stronger effect = lower value 0.611 | locus YCL069W, strain vba3, stronger effect = lower value 0.611 | locus YCR088W, strain abp1, stronger effect = lower value 0.64 | locus YDL005C, strain med2, stronger effect = lower value 0.509 | locus YDL035C, strain GPR1, stronger effect = lower value 0.391 | locus YDL040C, strain nat1, stronger effect = lower value 0.848 | locus YDL074C, strain BRE1, stronger effect = lower value 0.195 | locus YDL101C, strain DUN1, stronger effect = lower value 0.264 | locus YDL134C, strain PPH21, stronger effect = lower value 0.44 | locus YDL192W, strain arf1, stronger effect = lower value 0.568 | locus YDR001C, strain nth1, stronger effect = lower value 0.806 | locus YDR069C, strain doa4, stronger effect = lower value 0.327 | locus YDR101C, strain arx1, stronger effect = lower value 0.665 | locus YDR137W, strain rgp1, stronger effect = lower value 0.238 | locus YDR159W, strain sac3, stronger effect = lower value 0.403 | locus YDR162C, strain NBP2, stronger effect = lower value 0.098 | locus YDR195W, strain ref2 0.348 | locus YDR297W, strain sur2, stronger effect = lower value 0.429 | locus YDR318W, strain mcm21, stronger effect = lower value 0.523 | locus YDR334W, strain swr1, stronger effect = lower value 0.353 | locus YDR335W, strain msn5, stronger effect = lower value 0.522 | locus YDR388W, stronger effect = lower value 0.683 | locus YDR392W, strain spt3, stronger effect = lower value 0.101 | locus YDR502C, strain sam2, stronger effect = lower value 0.521 | locus YEL003W, strain gim4, stronger effect = lower value 0.489 | locus YEL037C, strain rad23, stronger effect = lower value 0.769 | locus YEL061C, strain CIN8 (second series), stronger effect = lower value 0.403 | locus YEL061C, strain CIN8, stronger effect = lower value 0.391 | locus YER015W, strain faa2, stronger effect = lower value 0.429 | locus YER016W, strain bim1, stronger effect = lower value 0.565 | locus YER110C, stronger effect = lower value 0.766 | locus YER111C, strain swi4, stronger effect = lower value 0.329 | locus YER155C, strain BEM2 (second series), stronger effect = lower value 0.342 | locus YER155C, strain BEM2, stronger effect = lower value 0.254 | locus YER167W, strain BCK2, stronger effect = lower value 0.334 | locus YFR010W, strain ubp6, stronger effect = lower value 0.657 | locus YGL078C, strain dbp3, stronger effect = lower value 0.905 | locus YGL086W, strain mad1, stronger effect = lower value 0.619 | locus YGL167C, strain pmr1, stronger effect = lower value 0.706 | locus YGL173C, strain kem1, stronger effect = lower value 0.27 | locus YGL227W, strain vid30, stronger effect = lower value 0.571 | locus YGL240W, strain doc1, stronger effect = lower value 0.646 | locus YGL248W, strain PDE1, stronger effect = lower value 0.369 | locus YGL253W, strain hxk2, stronger effect = lower value 0.485 | locus YGR135W, strain pre9, stronger effect = lower value 0.557 | locus YGR252W, strain gcn5, stronger effect = lower value 0.5 | locus YHR013C, strain ard1, stronger effect = lower value 0.273 | locus YHR027C, strain rpn1, stronger effect = lower value 0.423 | locus YHR030C, strain SLT2, stronger effect = lower value 0.248 and 0.76 | locus YHR079C, strain IRE1 (second series), stronger effect = lower value 0.659 | locus YHR079C, strain IRE1, stronger effect = lower value 0.732 | locus YHR094C, strain hxt1, stronger effect = lower value 0.721 | locus YHR129C, strain ARP1, stronger effect = lower value 0.349 | locus YHR142W, strain chs7, stronger effect = lower value 0.309 | locus YHR200W, strain rpn10, stronger effect = lower value 0.749 | locus YIL066C, strain RNR3, stronger effect = lower value 0.308 | locus YIL073C, strain SPO22, stronger effect = lower value 0.623 | locus YIL125W, strain kgd1, stronger effect = lower value 0.812 | locus YIR030C, strain dcg1, stronger effect = lower value 0.552 | locus YJL092W, strain hpr5, stronger effect = lower value 0.7 | locus YJL095W, strain BCK1 (second series), stronger effect = lower value 0.372 | locus YJL095W, strain BCK1, stronger effect = lower value 0.211 and 0.783 | locus YJL115W, strain asf1, stronger effect = lower value 0.856 | locus YJL129C, strain trk1, stronger effect = lower value 0.35 | locus YJL134W, strain LCB3, stronger effect = lower value 0.692 | locus YJL154C, strain vps35, stronger effect = lower value 0.776 | locus YJL164C, strain tpk1, stronger effect = lower value 0.316 | locus YJL166W, strain qcr8, stronger effect = lower value 0.312 | locus YJL168C, strain set2, stronger effect = lower value 0.866 | locus YJL187C, strain SWE1 (second series), stronger effect = lower value 0.142 | locus YJR043C, strain POL32, stronger effect = lower value 0.385
